According to PubChem BioAssay (NCI):
This is part of a sample that, as a whole, favours compounds with a hit. Of some 83,000 tested, about 20% had one in any assay.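 Growth was measured after 48 h exposure to one concentration of compound in 96-well plates. Values under 10 count as active.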 Active and inactive are the calls of the source.

System: SF-295 CNS
Assay: NCI-60 one-dose screen, 48 h (100 = growth as untreated, 0 = no growth, -100 = all killed)
Details: 10 µM unless noted

Row | SMILES | growth
1 | COc1cccc(/C=C2\Oc3cc(OCCN4CCCC4)ccc3C2=O)c1 | 105% (inactive)
2 | COc1ccc(-c2nc3ccc(-c4nc5ccc(N6CCN(c7ccncc7)CC6)cc5[nH]4)cc3[nH]2)cc1OC | 49.8% (inactive)
3 | Cc1ccc(C2=NN3C(C2)c2cc(Br)ccc2OC32CCN(Cc3ccccc3)CC2)o1 (centres undefined) | 100% (inactive)
4 | COc1cc2c(cc1-c1c(C)noc1C)ncc1nc(-c3ccccn3)n([C@H](C)COC(F)F)c12 | 60.4% (inactive)
5 | Cc1oc(-c2ccc(Cl)cc2Cl)cc1C(=O)Nc1nccs1 | 87% (inactive)
6 | COc1ccc2c(c1)c(-c1nonc1-c1cn(C)c3ccccc13)cn2C | 32% (inactive)
7 | COC(=O)c1ccc(NC(=O)c2ccc(-c3cccc([N+](=O)[O-])c3)o2)cc1 | 94.9% (inactive)
8 | COc1cccc(C2=NN3C(C2)c2cc(Br)cc(OC)c2OC32CCN(Cc3ccccc3)CC2)c1 (centres undefined) | 101% (inactive)
9 | O=C1c2cc3c(cc2-c2c1c1cc(F)c(F)cc1c(=O)n2CCCn1ccnc1)OCO3 | -12.4% (active)
10 | Cc1ccc2c(C(C[N+](=O)[O-])c3ccccc3F)c(-c3ccccc3)[nH]c2c1 (centres undefined) | 17.6% (inactive)
11 | Cc1ccccc1COc1ccc(-c2onc(C)c2-c2ccc(Cl)cc2)cc1 | 49.4% (inactive)
12 | COC[C@H](C)n1c(C2CCOCC2)nc2cnc3cc(-c4c(C)noc4C)c(OC)cc3c21 | 53.7% (inactive)
13 | C#CCOc1ccc2ncnc(NCc3cccc(NC(=O)CCl)c3)c2c1 | 93.9% [8.25 µM] (inactive)
14 | COc1cc(-c2nn(C)nc2-c2cc3ccccc3s2)cc(OC)c1OC | 9.39% (active)
